# From PubChem BioAssay
# Results filed as inconclusive are left out. Activity calls are given as the source filed them.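 The calls were made as follows, unless noted: active = inhibition over a set limit, the all-compound mean plus 3 SD, in both replicate runs; inconclusive = over that limit in just one replicate run; inactive = at or under that limit in both runs.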
# Key:
# [1] = Her2 expression decrease, cell viability multiplex – SKBR3 breast tumor cells, AlphaScreen, ATP viability, primary screen (AID 461;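 active = Her2 level under about 52% in both replicate screens, with viability over 70% of control, limit read from the data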;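 as to Her2 level: lower value means less Her2 protein in the cells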;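 as to viability: percent of carrier control wells set as 100% viability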); details: SKBR3 Her2 protein level, 18-24 h, measured here: SKBR3 viability, ATP luminescence, at 10 µM
# [2] = biological target: Receptor tyrosine-protein kinase erbB-2 (Homo sapiens) (UniProt P04626); assay: as above; details: 18-24 h, at 10 µM, stronger effect = lower value
# [3] = reduced viability of SK-BR-3 breast cancer cells – cell-based, 24 h, human, pilot screen (AID 572;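 active = viability at or below 10% of carrier control in both of two separate runs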;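 also: compound exposure lasted between 18 and 24 h rather than exactly 24 h; 100% = carrier-treated control wells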); details: SK-BR-3 viability, CellTiter-Glo luminescence, at 10 µM, stronger effect = lower value
# [4] = HUVEC growth inhibition – cell-based, human, primary screen (AID 575;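 active = viability at or below 30% in both replicate assays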;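 also: 100% = median of untreated cell wells with 0.1% DMSO on each plate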); details: HUVEC proliferation, CellTiter-Glo luminescence, 72 h; at 10 µM; stronger effect = lower value
# [5] = H69AR cell proliferation blockers – human, duplicate replicates, primary screen (AID 580;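 active = viability at or under a set limit in both replicates, limit being median viability minus 3 SD, cut at about 48% in these data, passing the limit was not always enough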;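 also: 100% = mean luminescence of untreated wells and 0% = no signal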); details: H69AR lung tumor cells viability, ATP luminescence, 72 h; at 10 µM; stronger effect = lower value
# [6] = MRP1 drug-resistance reversers in H69AR cells – cell-based, doxorubicin co-treatment, pilot screen (AID 601;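 active = viability loss from added drug above about 55%, and viability with drug at most 40%, in both replicates, limit read from the data, passing the limit was not always enough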); details: CellTiter-Glo, 72 h, at 10 µM; for differential viability (reversal): stronger effect = higher value
# [7] = yeast transport mutant growth inhibition pilot in 384-well plates, post-Golgi transport modulator project (AID 636; in the data active = inhibition above about 31%); details: absorbance 615 nm, about 18 h, stronger effect = higher value
# [8] = growth suppression of yeast trafficking mutant, preliminary HTS, modulators of trafficking downstream of Golgi apparatus project, 1536-format plate, OD 615 nm (AID 637; in the data active = inhibition above about 30%); details: yeast transport mutant growth, absorbance 615 nm, 18 h; stronger effect = higher value
# [9] = S. cerevisiae growth inhibition in permissive medium (OD615), pilot counter-assay for S. cerevisiae lifespan shortening project, permissive growth control (AID 705;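 active = growth inhibition above 25% in both replicates, a cutoff set 3 SD above the mean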); details: OD615, 24 h, at 10 µM, stronger effect = higher value
# [10] = S. cerevisiae growth inhibition in restrictive medium, OD615, pilot screen, restrictive growth control, yeast lifespan reduction project (AID 706;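 active = growth inhibition above a set limit, 3 SD over mean compound inhibition, in both replicates, cut at about 43% in these data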;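 also: modified DeaD lifespan yeast strain shifted to restrictive glucose medium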); details: OD615, 48 h, at 10 µM, stronger effect = higher value
# [11] = doxorubicin toxicity protection in MRP-1 cells – H69AR cells, CellTiter-Glo, duplicate, MRP-1 activator project, pilot screen (AID 807;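 active = viability increase at or above a cutoff of the median across tested compounds plus 3 SD, cut at about 8.5% in these data, passing the limit was not always enough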;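 also: compound pretreatment 18-22 h then 72 h combined with doxorubicin; 0% = doxorubicin alone and 100% = vehicle without doxorubicin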); details: H69AR viability with doxorubicin, CellTiter-Glo luminescence; at 10 µM; stronger effect = higher value
# [12] = viability of HCT116 without oncogenic beta-catenin – human colon tumor cells, pilot screen (AID 823;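 active = cell viability at or below a set limit in both duplicate runs, the limit being the all-compound median minus 4 SD, cut at about 23% in these data, passing the limit was not always enough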;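 also: 0% = wells killed by 20 µM Hyamine and 100% = untreated DMSO cell wells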); details: HCT116 beta-catenin knockout viability, CellTiter-Glo, 60 h; at 10 µM; stronger effect = lower value
# [13] = viability of PTEN-null HCT116 cells – cell-based, HCT116 clonal line, CellTiter-Glo, pilot screen (AID 824;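 active = viability at or below 27.92% in each of two runs, the all-compound median minus 4 SD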;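 also: 0% = 20 µM Hyamine control and 100% = vehicle cell control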); details: HCT116 PTEN-deleted viability, 60 h, at 10 µM, stronger effect = lower value
# [14] = RAM pathway blockade in budding yeast – dse1pr::URA3 reporter, 5-FOA selection, pilot screen (AID 869);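 also: 0% = DMSO wells with no growth and 100% = 10 µM 1-NA-PP1 with full growth; RAM network block rescues cells from 5-FOA so hits raise OD615 growth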; details: S. cerevisiae dse1pr::URA3 5-FOA growth, OD615, 2 d; at 10 µM; stronger effect = higher value; strain carries analog-sensitive mutant Cbk1 kinase
# [15] = RAM signaling pathway blockade in yeast – S. cerevisiae, Pdr1DBD-CYC8 efflux-inhibited sensitized strain, primary screen (AID 1298;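 active = RAM network inhibition above 8.4% in each of two replicates, 3 SD over the compound average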;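 also: 0% = DMSO untreated cells without growth and 100% = 10 µM 1-NA-PP1 full growth; higher means more yeast growth rescued from 5-FOA killing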); details: S. cerevisiae cbk1-as DSE1-URA3 strain, 5-FOA growth OD615, 2 d; at 50 µM; stronger effect = higher value
# [16] = H69AR cells + 2 uM doxorubicin, measured here: viability with 2 uM doxorubicin, stronger effect = lower value
# [17] = H69AR cells, compound alone cytotoxicity
# Receptor tyrosine-protein kinase erbB-2 (Homo sapiens), sequence (P04626 whole entry, looked up): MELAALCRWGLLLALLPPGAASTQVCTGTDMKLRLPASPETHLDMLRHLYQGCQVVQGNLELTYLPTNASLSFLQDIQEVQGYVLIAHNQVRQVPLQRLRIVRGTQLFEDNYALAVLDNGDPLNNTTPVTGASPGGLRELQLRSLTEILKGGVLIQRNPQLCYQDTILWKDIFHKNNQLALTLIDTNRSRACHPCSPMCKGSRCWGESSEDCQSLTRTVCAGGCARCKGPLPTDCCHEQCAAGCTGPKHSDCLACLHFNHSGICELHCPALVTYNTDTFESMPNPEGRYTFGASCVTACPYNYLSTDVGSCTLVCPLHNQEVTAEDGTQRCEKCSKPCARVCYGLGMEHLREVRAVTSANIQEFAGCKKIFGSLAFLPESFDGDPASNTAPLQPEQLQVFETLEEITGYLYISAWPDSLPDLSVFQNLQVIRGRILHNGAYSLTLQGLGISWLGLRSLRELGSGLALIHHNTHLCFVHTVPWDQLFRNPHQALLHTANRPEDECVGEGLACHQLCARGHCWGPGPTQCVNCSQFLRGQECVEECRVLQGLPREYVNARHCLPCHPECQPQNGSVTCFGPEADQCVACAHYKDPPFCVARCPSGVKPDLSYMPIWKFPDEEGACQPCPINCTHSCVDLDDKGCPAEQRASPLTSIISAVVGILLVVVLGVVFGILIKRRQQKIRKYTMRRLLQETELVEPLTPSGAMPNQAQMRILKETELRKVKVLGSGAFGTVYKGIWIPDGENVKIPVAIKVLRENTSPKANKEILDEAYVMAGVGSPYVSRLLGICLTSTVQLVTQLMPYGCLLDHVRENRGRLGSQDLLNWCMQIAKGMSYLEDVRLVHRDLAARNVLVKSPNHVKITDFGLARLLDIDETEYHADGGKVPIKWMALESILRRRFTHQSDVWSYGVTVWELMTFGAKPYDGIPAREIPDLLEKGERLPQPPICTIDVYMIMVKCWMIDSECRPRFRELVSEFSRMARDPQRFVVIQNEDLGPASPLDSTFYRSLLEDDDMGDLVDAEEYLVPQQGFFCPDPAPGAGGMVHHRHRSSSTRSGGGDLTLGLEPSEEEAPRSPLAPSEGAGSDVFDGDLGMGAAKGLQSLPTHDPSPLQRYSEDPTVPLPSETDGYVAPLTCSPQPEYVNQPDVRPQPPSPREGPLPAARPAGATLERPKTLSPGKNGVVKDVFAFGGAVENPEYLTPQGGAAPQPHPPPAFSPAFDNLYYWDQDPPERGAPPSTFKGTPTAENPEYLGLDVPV
Compound,viability [1] [%],Her2 level [2],viability [3],viability [4],viability [5],differential viability (reversal) ([6]; H69AR cells + 2 uM doxorubicin),"viability [6, 16] [%]","viability [6, 17] [%]",inhibition [7],inhibition [8],growth inhibition [9],growth inhibition [10],viability increase [11],viability [12],viability [13],inhibition [14],RAM network inhibition [15]
Cc1[nH]c2ccccc2c(=O)c1CN1CCCCC1,99,103% (inactive),99% (inactive),101% (inactive),90.5% (inactive),-0.56% (inactive),91.1,90.5,-4.29% (inactive),-3.67% (inactive),-17.1% (inactive),-15.9% (inactive),-0.38% (inactive),97.3% (inactive),105% (inactive),0.515% (inactive),-0.21% (inactive)
Cc1c(NC(=O)c2ccc(CN3CCc4ccccc4C3)cc2)c(=O)n(-c2ccccc2)n1C,95,109% (inactive),95% (inactive),94.3% (inactive),98.8% (inactive),4.51% (inactive),94.3,98.8,-5.64% (inactive),-4.83% (inactive),-4.14% (inactive),-6.79% (inactive),0.51% (inactive),79.6% (inactive),84.4% (inactive),0.845% (inactive),5.97% (inactive)
CNC(=O)C1C2C=CC3(O2)C1C(=O)N(C1CC1)C3C(=O)NCc1ccc(OC)cc1 (centres undefined),99.5,84% (inactive),99.5% (inactive),91.9% (inactive),91.5% (inactive),-0.53% (inactive),92,91.5,-8.49% (inactive),-0.16% (inactive),-12.6% (inactive),1.86% (inactive),-1.49% (inactive),96.3% (inactive),,0.115% (inactive),1.1% (inactive)
Cc1ccc(S(=O)(=O)N2CCOCC2)cc1C(=O)Nc1nc(-c2cccnc2)cs1,106,91% (inactive),106% (inactive),88.8% (inactive),103% (inactive),9% (inactive),94.3,103,0% (inactive),-3.33% (inactive),-14.2% (inactive),-6.87% (inactive),-1.69% (inactive),96.8% (inactive),,1.93% (inactive),3.11% (inactive)
CC1CCCN(S(=O)(=O)c2coc(C(N)=O)c2)C1 (centres undefined),87.5,119% (inactive),87.5% (inactive),82.6% (inactive),94.6% (inactive),-23.4% (inactive),118,94.6,-0.51% (inactive),1% (inactive),-19.2% (inactive),-4.31% (inactive),-0.1% (inactive),108% (inactive),99.5% (inactive),1.33% (inactive),2.99% (inactive)
Cc1nc2ccc(Br)cn2c1NC(C)(C)C,89.5,103% (inactive),89.5% (inactive),101% (inactive),86.8% (inactive),0.425% (inactive),86.3,86.8,-6.58% (inactive),-10.3% (inactive),-13.4% (inactive),4.22% (inactive),-2.98% (inactive),89.2% (inactive),,1.55% (inactive),1.46% (inactive)
O=C(Nc1ccc(N2CCCC2)cc1)c1ccc(Br)o1,93.5,93.5% (inactive),93.5% (inactive),94.3% (inactive),101% (inactive),15.6% (inactive),85.2,101,0.27% (inactive),1.97% (inactive),3.95% (inactive),14.9% (inactive),-0.48% (inactive),94% (inactive),92.3% (inactive),3.5% (inactive),6.03% (inactive)
CCOc1ccc(NC(=O)CSc2nccn2C)cc1,103,85.5% (inactive),103% (inactive),82.7% (inactive),99.7% (inactive),6.7% (inactive),93,99.7,-4.34% (inactive),0.83% (inactive),-14.8% (inactive),-9.37% (inactive),-1.79% (inactive),106% (inactive),,2.29% (inactive),7.99% (inactive)
COc1cccc2c(=O)c3c(cnn3C)n(C)c12,106,100% (inactive),106% (inactive),84.9% (inactive),81.9% (inactive),-10.9% (inactive),92.8,81.9,-1.97% (inactive),1.27% (inactive),-1.81% (inactive),48.7% (active),-5.44% (inactive),87.1% (inactive),,1.5% (inactive),0.52% (inactive)
O=C(c1ccco1)N1CCN(C(=O)c2sccc2-c2ccccc2)CC1,93,104% (inactive),93% (inactive),86.2% (inactive),83% (inactive),-6.79% (inactive),89.8,83,2.3% (inactive),-4.92% (inactive),-18.7% (inactive),-9.14% (inactive),-5.64% (inactive),94.6% (inactive),,2.49% (inactive),4.79% (inactive)
Fc1ccc(-c2ccc(-c3nn4c(-c5ccco5)nnc4s3)o2)cc1,76,63% (inactive),76% (inactive),77.8% (inactive),79.7% (inactive),5.16% (inactive),74.5,79.7,-4.32% (inactive),4.92% (inactive),2.35% (inactive),60.4% (active),-3.88% (inactive),97.1% (inactive),,1.25% (inactive),2.34% (inactive)
CCCc1nnc2n1N=C(c1ccc(-c3cc(Cl)ccc3Cl)o1)CS2,108,94% (inactive),108% (inactive),97.1% (inactive),89.2% (inactive),1.35% (inactive),87.8,89.2,-1.82% (inactive),0% (inactive),-18.6% (inactive),4.29% (inactive),-2.95% (inactive),97.8% (inactive),,1.36% (inactive),1.93% (inactive)
C(/CCc1ccccc1)=N\n1cnnc1,105,94.5% (inactive),105% (inactive),117% (inactive),99% (inactive),9.93% (inactive),89.1,99,-5.07% (inactive),8.03% (inactive),-14.7% (inactive),1.89% (inactive),-1.24% (inactive),102% (inactive),,0.44% (inactive),5.92% (inactive)
Cc1ccc(SCC(=O)NCCN2C(=O)CSC2=O)c(C)c1,99.5,110% (inactive),99.5% (inactive),92.3% (inactive),87.7% (inactive),-1.79% (inactive),89.5,87.7,0.52% (inactive),-0.83% (inactive),-14.8% (inactive),-3.53% (inactive),-0.38% (inactive),111% (inactive),,1.09% (inactive),3.32% (inactive)
O=C(CCNS(=O)(=O)c1cccc2nsnc12)NCc1cccs1,101,85.5% (inactive),101% (inactive),94.3% (inactive),96% (inactive),0.62% (inactive),95.4,96,-9.45% (inactive),4.13% (inactive),-4.72% (inactive),-7.42% (inactive),-3.39% (inactive),,95.4% (inactive),1.54% (inactive),3.13% (inactive)
Cc1cc(N2CCOCC2)nc2ccc(NC(=O)C3CCC(C)CC3)cc12 (centres undefined),73.5,110% (inactive),73.5% (inactive),62.5% (inactive),76.3% (inactive),-9.34% (inactive),85.7,76.3,-0.27% (inactive),-6.67% (inactive),-11.1% (inactive),0.545% (inactive),-4.21% (inactive),,81% (inactive),1.95% (inactive),4.29% (inactive)
CCOC(=O)c1cc2c(=O)n3ccccc3nc2n(CCCOC)c1=NC(C)=O,90,94.5% (inactive),90% (inactive),109% (inactive),94.2% (inactive),26.5% (inactive),67.7,94.2,-5.48% (inactive),-0.48% (inactive),-6.91% (inactive),-0.22% (inactive),-4.92% (inactive),,100% (inactive),1.38% (inactive),6.83% (inactive)
CCOC(=O)CCCOC(=O)c1ccc(S(=O)(=O)N(C)C)cc1,95,84.5% (inactive),95% (inactive),88.7% (inactive),100% (inactive),1.72% (inactive),98.7,100,-6.49% (inactive),2.79% (inactive),-13.7% (inactive),-2.25% (inactive),-2% (inactive),,89.6% (inactive),1.5% (inactive),4.96% (inactive)
Cc1ccc(-n2c3c(cc(C(=O)O)c2=O)C(=O)CC(C)(C)C3)cc1,98,82.5% (inactive),98% (inactive),111% (inactive),87.8% (inactive),-3.07% (inactive),90.9,87.8,-1.84% (inactive),0% (inactive),-16.4% (inactive),-5.83% (inactive),-3.48% (inactive),,100% (inactive),0.675% (inactive),4.71% (inactive)
CN1C(=O)C(O)(CC(=O)c2ccc(F)cc2)c2cc(Br)ccc21 (centres undefined),85.5,86.5% (inactive),85.5% (inactive),76.8% (inactive),20.1% (active),-30.8% (inactive),50.9,20.1,-5.2% (inactive),2% (inactive),-8.62% (inactive),-8.46% (inactive),-6.12% (inactive),,15.8% (active),1.45% (inactive),-0.67% (inactive)
